FBPA coupling cs: qHTS Assay for Inhibitors of Fructose-1,6-bisphosphate Aldolase from Giardia Lamblia: Coupling assay counterscreen; coupling enzyme system counterscreen, AmpLite Red fluorescence; activity change, negative = inhibition, % at 58.2 µM, hits read low; hit rate 0.67% among 290,000; AID 2472, 2010; in the data active = activity change below about -30%
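Fluorescence at 525 nm excitation and 598 nm emission measured inhibition of the coupled detection system without aldolase. Compounds (at 57.5 uM final) were preincubated 10 min at room temperature with coupling enzyme reagent before a 20 min substrate/AmpLite Red step.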
GALK inhibitor: qHTS Assay for Inhibitors of Human Galactokinase (GALK) | Potency, µM (highest dose often 57.5 µM), for inactives: top-dose activity change, negative = inhibition, actives largely listed as inhibitors | Purified GALK, Kinase-Glo residual ATP luminescence | P51570 | hit rate 0.007% among 270,000; also: potency is read from the fitted curve at half-maximal effect
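The enzyme phosphorylates galactose (100 uM) using ATP (35 uM); inhibition is detected as higher residual ATP, quantified by bioluminescence after 1 h reaction at room temperature, pH 8.0.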
RORgamma inh: qHTS for inhibitors of ROR gamma transcriptional activity. Potency, µM (series often up to 53.6 µM), for the others: top-dose activity change, negative = inhibition, hits mostly inhibitors. Nuclear receptor ROR-gamma (Mus musculus), P51450. hit rate 5.4% among 310,000. Drosophila S2 Gal4-RORgamma UAS-luciferase reporter, 20 h; also: potency is read from the fitted curve at half-maximal effect; nearly all actives have a fitted effect of over 60% in size
Target sequence (P51450 whole entry, looked up, the tested form may be a part): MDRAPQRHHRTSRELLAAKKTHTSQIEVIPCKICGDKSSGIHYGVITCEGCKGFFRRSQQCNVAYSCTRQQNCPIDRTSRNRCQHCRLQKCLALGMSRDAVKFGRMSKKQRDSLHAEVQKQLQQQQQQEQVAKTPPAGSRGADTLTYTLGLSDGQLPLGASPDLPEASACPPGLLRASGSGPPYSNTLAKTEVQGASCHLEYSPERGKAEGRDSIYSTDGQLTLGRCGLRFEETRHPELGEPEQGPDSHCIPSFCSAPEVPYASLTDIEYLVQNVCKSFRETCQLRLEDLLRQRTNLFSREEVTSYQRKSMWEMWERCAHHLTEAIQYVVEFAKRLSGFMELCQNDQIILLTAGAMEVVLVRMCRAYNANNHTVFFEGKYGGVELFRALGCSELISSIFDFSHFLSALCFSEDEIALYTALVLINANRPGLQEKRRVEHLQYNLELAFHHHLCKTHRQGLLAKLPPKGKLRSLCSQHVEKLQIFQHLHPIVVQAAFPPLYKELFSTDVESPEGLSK
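Stably transfected Drosophila Schneider cells are the test system, with ROR gamma fused to Gal4 and luciferase under UAS control; luminescence is read after 20 hr of 700 uM copper sulfate induction at ambient temperature.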
VP16 counter: VP16 counterscreen qHTS for inhibitors of ROR gamma transcriptional activity. Drosophila S2 Gal4-VP16 UAS-luciferase, luminescence, 20 h. Potency, µM (doses to about 53.6 µM), inactives show at the top dose activity, negative = inhibition, actives largely listed as inhibitors. hit rate 3.5% among 310,000. AID 2546, 2010;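 also: Gal4-VP16 expression switched on by copper sulfate through the metallothionein promoter; potency is read from the fitted curve at half-maximal effect; nearly all actives have a fitted effect of over 50% in size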
TrxR1 substrate: qHTS Assay for Substrates of Mammalian Selenoprotein Thioredoxin Reductase 1 (TrxR1): qHTS | purified TrxR1 substrate turnover, NADPH consumption readout | Potency, µM (highest dose often 114 µM), for the others: at the top dose activity change, negative = substrate turnover | hit rate 0.01% among 390,000 | AID 588456, 2011; also: potency is read from the fitted curve at half-maximal effect; nearly all actives have a fitted effect of over 50% in size
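Rat TrxR1, dispensed at 90 nM, was prereduced with 400 uM NADPH (final) for 5 min at ~22 deg C, then incubated with compound 15 min before 400 uM selenite. A first-read NADPH fluorescence drop versus no-compound background flagged substrates.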
rTrxR1 inhibitor: qHTS Assay for Inhibitors of Mammalian Selenoprotein Thioredoxin Reductase 1 (TrxR1): qHTS; Thioredoxin reductase 1, cytoplasmic (Rattus norvegicus), O89049; recombinant rTrxR1, NADPH fluorescence consumption, selenite substrate; Potency, µM (top dose mostly 114 µM), without a hit: at the highest dose activity change, negative = inhibition, most hits filed as inhibitors; hit rate 1% among 390,000; also: potency is read from the fitted curve at half-maximal effect; nearly all actives have a fitted effect of over 65% in size
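Rat TrxR1 (90 nM in the dispensed reagent) was pre-reduced with 400 uM NADPH for 5 min at room temperature, then incubated with compound for 15 min. After 400 uM selenite was added, NADPH fluorescence (Ex 340/Em 450 nm) was followed for 8 min.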
The depositor's hits bear a star; u = inconclusive; x = not tested or not shown; [ ] = dose if it differs, or a comment. Shown are actives, neighbours in structure and some others; about 5.9% of the full set was active somewhere. Unless noted, calls follow the shape of the dose curve; as a rule, active = well fitted curve in the direction sought with a large enough effect; inconclusive = small, poorly fitted or top-dose-only effect, or another doubt; inactive = no such curve, though single readings can be large; an effect the other way counts as inactive or inconclusive. % is scaled to controls: 0 for no effect and ±100 for the full control effect.

SMILES	FBPA coupling cs	GALK inhibitor	RORgamma inh	VP16 counter	TrxR1 substrate	rTrxR1 inhibitor
Cc1onc(-c2ccccc2)c1C(=O)N/N=C/c1ccc(Br)cc1	x	7.0%	u	u	-11.7%	-14.9%
Cc1cc(C)cc(NC(=O)CCc2nc3sc4c(c3c(=O)[nH]2)CCCC4)c1	x	x	x	x	8.3%	-2.1%
COc1ccc(S(=O)(=O)NCc2ccccn2)cc1NC(=O)c1ccc(C)cc1	x	x	x	x	-0.7%[57.1 µM]	5.4%[57.1 µM]
CC(=O)Nc1ccc(NC2=C/C(=N/S(=O)(=O)c3cccs3)c3ccccc3C2=O)cc1	-35.1*	-1.2%	7.08µM*	5.01µM*	1.1%[57.1 µM]	18.7%[57.1 µM]
Cc1ccc(OCCCOc2cccc3cccnc23)cc1C	-0.5	-5.0%	14.1µM*	u	5.3%	15.3%[57.1 µM]
Cc1cccc(OCCCOc2cccc3cccnc23)c1C	x	0.3%	12.6µM*	u	5.0%	0.5%[57.1 µM]
CN(C)CCCC(=O)c1ccc2c(c1)OCO2	-0.2	-0.1%	8.9%	-0.1%	-5.3%	-7.9%
Cc1scc(C(=O)NNC(=S)NCC2CCCO2)c1-c1ccccc1 (stereo not drawn)	2.1	2.3%	7.94µM*	-7.2%	10.6%[57.1 µM]	-14.6%
Cc1cccc(C(=O)NNc2ncnc3c2cnn3-c2ccc(C)c(Cl)c2)c1	x	x	x	x	-8.4%[57.1 µM]	2.4%[57.1 µM]
Cc1nc(N2CCC(C)CC2)c2oc3ccccc3c2n1	-3.1	-4.5%	12.6µM*	u	2.0%	8.8%
Cc1ccc(C2=NN(CC(=O)NCCc3ccc(Cl)cc3)C(=O)CC2)cc1	x	x	x	x	3.6%[57.1 µM]	18.0%[57.1 µM]
Cn1ncc2c(NNC(=O)c3ccc(Cl)c(Cl)c3)ncnc21	0.8	-0.8%	0.316µM*	1.12µM*	-6.8%	0.1%
CCc1nnc(NC(=O)CN2C(=O)/C(=C/c3cc(OC)c(OC)c(OC)c3)SC2=S)s1	9.3	0.9%	15.8µM*	u	5.8%[57.1 µM]	13.2%[57.1 µM]
COc1ccc2[nH]c(-c3ccccc3)c(CCNC(C)=O)c2c1	0.6	x	3.0%	1.3%	x	x
C(=N\Nc1nc2ccccc2[nH]1)/c1cccs1	-9.1	1.8%	3.16µM*	4.47µM*	-14.0%	-14.7%
O=C(COC(=O)CCN1C(=O)C2CC=CCC2C1=O)Nc1ccc([N+](=O)[O-])cc1 (stereo not drawn)	x	x	x	x	-2.0%	-0.2%
COc1cc2c(cc1NC(=S)NC(=O)/C=C/c1ccco1)oc1ccccc12	-0.3	-3.7%	3.16µM*	5.01µM*	-1.0%	13.4%
O=[N+]([O-])c1ccc(Cl)c(/C=N/n2c(C3CCCCC3)n[nH]c2=S)c1	3.0	0.6%	-34.5%	-5.4%	3.6%[57.1 µM]	-1.8%
O=C(/C=C/Sc1ccccc1)c1ccc(Cl)cc1	0.3	-2.0%	u	14.1µM*	-5.1%	39.8µM*
Cc1oc(=O)c(NC(=O)c2ccccc2)cc1C(N)=O	1.8	9.5%	1.5%	-10.3%	1.6%[57.1 µM]	7.3%[57.1 µM]
O=C(/C=C/c1ccco1)NCC1CCCO1 (stereo not drawn)	-1.2	0.0%	2.4%	24.8%	-2.1%	28.2µM*
CCc1oc(C(=O)O)cc1COC	-0.2	4.7%	-10.7%	-4.2%	-1.5%[57.1 µM]	1.5%[57.1 µM]
CCCCN=C1NN=C(c2ccc3c(c2)OCCO3)CS1	-3.6	0.1%	4.47µM*	7.94µM*	2.6%[57.1 µM]	6.4%[57.1 µM]
Cc1noc(C)c1C(=O)N(C)Cc1ccccc1	3.2	0.8%	-12.0%	-5.2%	5.6%[57.1 µM]	33.1%[57.1 µM]

Screening results as filed in PubChem BioAssay.
